Assay results published in article PMC4336329 (PLoS ONE, 2015).
Screen size: about 310,000 compounds; about 14,000 (4.5%) showed an effect of 50% or more. Effects have a minus sign here. This is one part of a sample in which strong results are shown more often than they occur.

What follows are compounds tested against human ether-à-go-go-related gene (hERG) potassium channel (human, UniProt Q12809) (assay: primary screen, population patch clamp on CHO cells stably expressing hERG; higher = less effect of the substance).
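Further: peak tail current of the secondary pulse compared with the same well before compound.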

Chain of human ether-à-go-go-related gene (hERG) potassium channel (Q12809 whole entry, looked up): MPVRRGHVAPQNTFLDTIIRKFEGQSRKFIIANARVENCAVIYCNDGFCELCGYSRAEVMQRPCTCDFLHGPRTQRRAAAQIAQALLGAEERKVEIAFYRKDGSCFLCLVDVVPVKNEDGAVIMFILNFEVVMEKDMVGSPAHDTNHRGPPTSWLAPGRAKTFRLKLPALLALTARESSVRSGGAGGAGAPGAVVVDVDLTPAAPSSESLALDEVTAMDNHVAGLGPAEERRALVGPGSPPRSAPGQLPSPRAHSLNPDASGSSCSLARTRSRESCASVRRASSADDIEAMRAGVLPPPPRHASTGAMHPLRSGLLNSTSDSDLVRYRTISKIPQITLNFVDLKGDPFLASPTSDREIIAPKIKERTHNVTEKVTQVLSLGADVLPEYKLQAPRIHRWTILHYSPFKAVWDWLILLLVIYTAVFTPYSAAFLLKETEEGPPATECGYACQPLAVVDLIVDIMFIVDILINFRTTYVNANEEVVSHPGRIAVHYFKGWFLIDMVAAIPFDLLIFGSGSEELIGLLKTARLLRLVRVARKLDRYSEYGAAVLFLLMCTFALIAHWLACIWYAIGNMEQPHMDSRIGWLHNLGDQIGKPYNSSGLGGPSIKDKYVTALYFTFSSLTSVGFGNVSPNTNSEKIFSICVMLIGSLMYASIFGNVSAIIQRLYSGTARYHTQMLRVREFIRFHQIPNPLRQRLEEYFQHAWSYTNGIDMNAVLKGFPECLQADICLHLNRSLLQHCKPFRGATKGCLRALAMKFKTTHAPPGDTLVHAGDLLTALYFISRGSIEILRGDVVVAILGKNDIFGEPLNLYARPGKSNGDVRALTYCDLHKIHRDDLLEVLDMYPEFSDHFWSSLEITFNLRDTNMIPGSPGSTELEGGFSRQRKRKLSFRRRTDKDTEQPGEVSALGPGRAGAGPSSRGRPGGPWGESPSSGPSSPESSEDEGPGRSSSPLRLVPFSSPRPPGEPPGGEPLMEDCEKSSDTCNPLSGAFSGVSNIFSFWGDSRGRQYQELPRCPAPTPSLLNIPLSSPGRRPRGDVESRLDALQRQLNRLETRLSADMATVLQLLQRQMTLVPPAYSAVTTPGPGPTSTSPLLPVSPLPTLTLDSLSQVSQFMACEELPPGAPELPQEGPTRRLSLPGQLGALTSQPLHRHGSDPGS

Row | Compound | hERG current change (%, negative = inhibition) at 10uM [%]
1 | COc1ccc(CC(=O)Nc2sc3c(c2C#N)CC(C)(C)NC3(C)C)cc1OC | -3.63
2 | Cn1c(-c2ccc3c(c2)OCO3)cnc1NCc1cccc(Cl)c1.O=C(O)C(=O)O | -74
3 | O=S(=O)(c1cccc(C(F)(F)F)c1)N1CCN(C(=S)NCc2ccco2)CC1 | -5.8
4 | Nc1ccccc1Cl | 10.3
5 | Cc1cc(NC(=O)Nc2ccc(F)cc2)no1 | -8.3
6 | Cc1cc(=O)[nH]c(/N=C(\N)Nc2cccc3ccccc23)n1 | 11.5
7 | Cc1ccc(CS(=O)Cc2ccc(C(=O)N3CCN(c4ccc(F)cc4)CC3)o2)cc1 (centres unmarked) | -52.9
8 | Cc1cc(OCc2cccc(Cl)c2)c(C)cc1CN1CCOCC1 | 0.275
9 | CN(C)CC1CCCCC1OC(=O)c1ccc(S(=O)(=O)N(C)c2ccccc2)cc1 (centres unmarked) | 17.8
10 | CN(c1ccccc1)S(=O)(=O)c1cccc(C(=O)NCc2ccccc2CN2CCCC2)c1 | -74.6
11 | Cc1ccc(C(=O)N2CCN(S(=O)(=O)c3ccc(C)cc3)CC2)cc1 | -20.1
12 | CN1CCC(=O)N([C@H](CSc2ccccc2)c2ccccc2)CC1 | -64.9
13 | Cc1cc(NC(=O)c2ccc(F)cc2)n(-c2ccccc2)n1 | -80.2
14 | CN1CCN(c2ccccc2NC(=O)c2ccc(-c3ccc(Cl)c(Cl)c3)o2)CC1 | -3.73
15 | COc1ccc(C(=O)N/N=C/c2sc(=O)n(Cc3cccc(C(=O)O)c3)c2Cl)cc1 | -1.9
16 | CCCN1Cc2cccc(C(=O)N3CCN(c4cc(Cl)ccc4C)CC3)c2C1=O | -52.5
17 | CCCCN1C(=O)C(NC(=O)C2CC2)(C(F)(F)F)C2=C1CC(C)(C)CC2=O (centres unmarked) | 10.9
18 | CCOc1ccc(CN(C)CC(=O)Nc2cccc3ccccc23)cc1OC.O=C(O)C(=O)O | -16.5
19 | O=C(CN(Cc1ccccc1Cl)C(=O)c1csnn1)NCc1ccc(F)cc1 | -50.4
20 | COc1ccc2c(-c3ccccc3)cc(SCC(=O)N(C)C)nc2c1 | -22.9
21 | Cc1ccc(S(=O)(=O)N2CCOC23CCN(C(=O)c2cc(Cl)ccc2Cl)CC3)cc1 | -47.6
22 | Cn1nc([N+](=O)[O-])nc1Oc1ccccc1 | -5.63
23 | O=S(=O)(c1ccccc1)N(CC(O)Cn1c2ccccc2c2ccccc21)c1ccccc1 (centres unmarked) | 14.9
24 | CC(C)(C)c1ccc(-c2conc2N)cc1 | 5.58

Row | Compound | hERG current change (%, negative = inhibition) at 10uM [%]
25 | O=C(O)C(=O)O.O=[N+]([O-])c1ccc(OCCCCN2CCc3ccccc3C2)cc1 | -76.3
26 | O=C(c1ccccc1S(=O)(=O)NCc1ccccc1)N1CCCC1 | -4.43
27 | CCc1ccc(-c2cc(C)no2)cc1S(=O)(=O)Nc1cc(C)on1 | 10.3
28 | CCOC(=O)c1[nH]ncc1CN1CCCC(C(=O)c2cccc(Cl)c2)C1 (centres unmarked) | -22.6
29 | Cn1c(=O)c(-c2cc(Br)ccc2N)nc2ccccc21 | -29.3
30 | Cc1nn(-c2ccccc2)c(N)c1Sc1cccc([N+](=O)[O-])c1.Cl | -65.9
31 | Cc1cc(=O)oc2cc(OCC(=O)NC3CCN(Cc4ccccc4)CC3)ccc12 | -63.9
32 | CC(C)(C)c1ccc(/C=C/C(=O)NC2=NCCS2)cc1 | 10.5
33 | Cc1onc(-c2c(F)cccc2Cl)c1C(=O)Nc1c(C)n(C)n(-c2ccccc2)c1=O | 0.00478
34 | CC(C)c1ccc2oc(=O)cc(CN3CCN(Cc4ccccc4)CC3)c2c1 | 17.5
35 | CC(OC(=O)C1CCN(S(=O)(=O)c2ccccc2)CC1)C(=O)Nc1ncc(Cl)cc1Cl (centres unmarked) | -64
36 | Cc1ccc(S(=O)(=O)NNC(=O)C(=O)NNS(=O)(=O)c2ccc(C)cc2)cc1 | -1.99
37 | COc1ccccc1NC(=O)N1CCCC1C(=O)NCc1cccs1 (centres unmarked) | 0.509
38 | CCOc1ccc(C(=O)NCC(=O)N2CCCCCCC2)cc1OCC | 1.47
39 | COc1ccc(C(=O)Nc2nnc(C)s2)cc1S(=O)(=O)N1CCOCC1 | -14
40 | COc1ccc(CN2CCC(C(=O)c3ccc(F)cc3)CC2)cc1 | -78.4
41 | CCn1c(COc2ccc(Cl)cc2)nnc1SCc1nc2ccccc2[nH]1 | -17.7
42 | CCOC(=O)c1c(C)oc2ccc(OC(=O)N3CCOCC3)cc12 | -16.1
43 | CCN1CCCC1CNC(=O)Cn1ncc2c(=O)oc3ccc(C)cc3c21 (centres unmarked) | -2.33
44 | COc1cccc(N2CCN(C(=O)CCSCc3ccccc3F)CC2)c1 | -57.9
45 | Cc1cccc(C)c1NC(=O)CN(C)C(=O)CCc1nc2sc3c(c2c(=O)[nH]1)CCCC3 | 5.53
46 | O=C(CCCN1C(=O)C2CCCCN2C1=O)N1CCN(c2ccc([N+](=O)[O-])cc2)CC1 (centres unmarked) | -74.7
47 | Cl.N=c1n(Cc2ccccc2)c2ccccc2n1CC(O)COc1ccccc1 (centres unmarked) | -74.6
48 | CCN1CCc2nc3ccccc3c(C(=O)Nc3ccc(C#N)cc3)c2C1 | -71

Row | Compound | hERG current change (%, negative = inhibition) at 10uM [%]
49 | O=C(CCCn1c(SCc2cccc(F)c2)nc2ccccc2c1=O)NCC1CCCO1 (centres unmarked) | 8.35
50 | O=C(CN1C(=O)NC2(CCCCCC2)C1=O)Nc1ccc2c(c1)CCC2 | -5.72
51 | O=C(O)C1CCCN(S(=O)(=O)c2cccc3cccnc23)C1 (centres unmarked) | 10.9
52 | O=C(c1ccc2c(=O)n3c(nc2c1)CCCCC3)N1CCCCC1 | 17.5
53 | CCCc1nc2ccc(NC(=O)c3cccs3)cc2c(=O)n1Cc1ccccc1Cl | 1.8
54 | CC(=O)Nc1ccc(S(=O)(=O)NNC(=O)c2cccc(Br)c2)cc1 | 15.9
55 | Cc1ccc(-c2nn(-c3cc(Cl)ccc3[N+](=O)[O-])c(=O)c3ccccc23)cc1 | -22.1
56 | CCC(=O)N1CC(=O)Nc2ccc(Br)cc2C1c1ccccc1 (centres unmarked) | -11.6
57 | COC(=O)[C@@H]1C[C@@H]2CC[C@@H](O)C[C@@H]2N1Cc1ccc(N2CCN(C)CC2)cc1 | 9.87
58 | Cc1cccc(-n2ncc3c2CCCC3NC(=O)C2CCOCC2)c1C (centres unmarked) | 6.59
59 | CC(C)C(NC(=O)COc1ccc2ccccc2c1)C(=O)N/N=C/C=C/c1ccccc1 (centres unmarked) | 14.8
60 | Cc1ccc2c(c1)[nH]c1c(N3CCN(Cc4ccccc4)CC3)ncnc12 | -24.5
61 | COc1cc(/C=C/C(=O)N2CCN(CC(O)COc3ccccc3)CC2)cc(OC)c1OC.Cl (centres unmarked) | -8.44
62 | O=C(N/N=C\c1ccc(F)cc1)c1cc(OCC(F)(F)F)ccc1OCC(F)(F)F | -21
63 | CCOc1ccc(C)cc1S(=O)(=O)n1ccc(C)n1 | 4.82
64 | Cc1cccc(C)c1Nc1nnc(SCC(=O)NC2CCS(=O)(=O)C2)s1 (centres unmarked) | 1.96
65 | CC(C)N(C)C(=O)c1ccc(OC2CCN(CCc3ccccc3)CC2)cc1 | -40.8
66 | CC(C)n1nc(C(=O)OCn2nnc3ccccc3c2=O)c2ccccc2c1=O | 10.2
67 | O=C(N/N=C/c1ccco1)c1cc(-c2cccc3ccccc23)n[nH]1 | 7.01
68 | COc1ccc(C2N(C(=O)C(F)(F)F)C(C)CN2S(=O)(=O)c2ccc(C)cc2)cc1 (centres unmarked) | 11.2
69 | CC(C)CNS(=O)(=O)c1ccc(OCC(=O)NCC2CCCO2)c(Cl)c1 (centres unmarked) | -4.3
70 | Cc1ccc(C)c(S(=O)(=O)NCC(=O)Nc2ccc3c(c2)OCO3)c1 | 3.55
71 | CCN1CCN(c2nc(Nc3ccc(OC)cc3)nc(N)c2[N+](=O)[O-])CC1 | -32.2
72 | CC(/C=N/NC(=O)c1ccc(Br)cc1)=C\c1ccccc1 | -3.38

Row | Compound | hERG current change (%, negative = inhibition) at 10uM [%]
73 | Cc1ccc(C(CC(=O)N2CCNCC2)c2ccccc2)c(O)c1C (centres unmarked) | -63.8
74 | CC(C)C(=O)Nc1c2c(nc3c1CCC3)CCCC2 | 5.23
75 | C=CCNC(=S)Nc1ccccc1 | -8.73
76 | CCN(CCN1CCCC1)C(=O)C1CCC(=O)N(CCCN2CCOCC2)C1 (centres unmarked) | 12.8
77 | CCOC(=O)C1CCCN(CCC(C)c2ccccc2)C1 (centres unmarked) | -36.5
78 | COc1ccccc1CNC(=O)c1cccc(S(=O)(=O)N(C)c2ccccc2)c1 | -23.5
79 | CCCNC(=O)N(CCOC)CC1CCCN(C2Cc3ccccc3C2)C1 (centres unmarked) | -47.8
80 | CCN(CC(=O)Nc1cc(Cl)ccc1C)C(=O)COc1cccc2c1OC(C)(C)C2 | -4.2
81 | Cc1[nH]c2ccccc2c1/C=N/NC(=S)NC(C)C | 12.1
82 | CCCOc1ccc(-c2c(C(=O)N/N=C/c3ccccc3)nnn2-c2nonc2N)cc1 | 4.98
83 | O=C(CCc1ccccc1)Nc1cc2c(cc1Cl)OCCO2 | -7.19
84 | C=C(C)c1cccc(C(C)(C)NC(=O)NCc2ccncc2)c1 | -9.41
85 | COc1cccc(N2CCN(CC(=O)Nc3ccc(-n4cnnn4)cc3)CC2)c1 | 7.28
86 | Cc1cccc(OCC(=O)Nc2ccc(C(=O)NCc3cccnc3)cc2)c1 | -0.608
87 | COc1ccc(C(=O)NC(=S)NCc2ccccc2)cc1 | -0.211
88 | CC1CCN(S(=O)(=O)c2ccc([N+](=O)[O-])cc2)CC1 | -3.23
89 | COc1ccc(C(=S)N2CCOCC2)cc1OC(=O)c1ccc([N+](=O)[O-])cc1 | -63
90 | CC(C)Cn1c(N)c(C(=O)CSc2nnnn2C)c(=O)n(C)c1=O | 4.91
91 | CCCCN(C)C(=O)c1nc2ccccn2c1CN1CCSCC1 | 6.32
92 | O=C(NN1C(=O)c2ccccc2NC1c1ccco1)c1ccc(Br)cc1 (centres unmarked) | -76.6
93 | CCOC(=O)N1CCN(C(=O)C2CCN(C(=O)c3ccc([N+](=O)[O-])cc3)CC2)CC1 | -72
94 | O=C(NCc1ccc(F)cc1)c1c2c(nc3ccccc13)CCN(Cc1ccccc1)C2 | -22.2
95 | CCOC(=O)c1c(NC(=S)Nc2ccc(OC)cc2)sc2c1CCCCC2 | 12.5
